Most compounds without a hit are left out; they make up all but 10% or so of the library.
LMNA splice mod – modulators of lamin A splicing; hit rate 0.01% among 200,000; HeLa LMNA splicing GFP/RFP minigene ratio, 48 h; AID 1487; Potency, µM (series often up to 46.1 µM), for the others: at the highest dose ratio change, negative = inhibition, usual class: inhibitors; active = well fitted inhibition curve with a large enough effect in the signal ratio, with a control signal flat, not every such curve was filed as active; inconclusive = small, poorly fitted or top-dose-only effect, or effect the other way, or a change in a side signal; the % refers to the signal ratio; note: potency is the fitted concentration of half-maximal effect
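Read-out is the ratio of GFP to DsRed2 object intensity, acquired by 488 nm laser-scanning cytometry on HeLa lamin A-EGFP minigene reporter cells. Compound incubation 48 hrs at 37 °C in Opti-MEM with 2% FBS; DMSO 0.5% final.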
ALDH1A1 inh – ALDH1A1 (human) enzyme inhibition; P00352; Purified ALDH1A1, NADH fluorescence, propionaldehyde substrate; Potency, µM (titrated, usually from 75.3 µM), inactives show at the top dose activity, negative = inhibition, actives largely listed as inhibitors; hit rate 7.3% among 220,000;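 note: potency is the fitted concentration of half-maximal effect; plate controls were no enzyme wells and a reference inhibitor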
Target sequence (P00352 whole entry, looked up): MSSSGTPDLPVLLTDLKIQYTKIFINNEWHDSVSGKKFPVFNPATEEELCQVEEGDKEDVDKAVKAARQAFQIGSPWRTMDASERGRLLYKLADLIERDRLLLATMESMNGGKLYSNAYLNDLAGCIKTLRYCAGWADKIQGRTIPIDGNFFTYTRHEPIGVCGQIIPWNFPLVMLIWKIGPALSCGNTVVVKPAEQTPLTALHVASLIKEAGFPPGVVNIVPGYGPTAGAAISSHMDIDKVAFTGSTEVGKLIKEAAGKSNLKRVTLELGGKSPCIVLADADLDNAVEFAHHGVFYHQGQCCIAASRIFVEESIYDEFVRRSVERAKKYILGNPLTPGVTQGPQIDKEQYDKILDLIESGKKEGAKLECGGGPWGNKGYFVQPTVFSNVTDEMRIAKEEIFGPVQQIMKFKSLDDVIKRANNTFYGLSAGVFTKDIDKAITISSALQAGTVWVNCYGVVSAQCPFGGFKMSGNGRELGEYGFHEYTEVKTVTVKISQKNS
IMPase cell inh – IMPase inhibition in cells; AID 901; inhibition (IP1 accumulation), % at 46.1 µM; 120,000 tested, under 10 active; P97697; CHO-M1 cells, IP1 accumulation, HTRF TR-FRET ratio; active = well fitted curve in the direction sought with a large enough effect in the signal ratio, not every such curve was filed as active; inconclusive = small, poorly fitted or top-dose-only effect, or a change in a side signal; inactive = no such curve, though single readings can be large or run the other way; the % refers to the signal ratio;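 note: cells stimulated with carbachol in lithium chloride buffer; plate controls were DMSO basal wells for no effect and reference inhibitor wells for full effect; higher means more IMPase inhibition seen as more IP1 and lower FRET ratio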
Target sequence (P97697 whole entry, looked up): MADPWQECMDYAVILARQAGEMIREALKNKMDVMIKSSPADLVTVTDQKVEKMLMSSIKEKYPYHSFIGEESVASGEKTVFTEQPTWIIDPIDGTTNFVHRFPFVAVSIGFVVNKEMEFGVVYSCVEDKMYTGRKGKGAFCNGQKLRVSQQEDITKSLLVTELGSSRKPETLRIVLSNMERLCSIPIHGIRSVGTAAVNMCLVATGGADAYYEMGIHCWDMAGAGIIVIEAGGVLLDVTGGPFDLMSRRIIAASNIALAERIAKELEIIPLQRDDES
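The IP-One HTRF competitive assay in carbachol-stimulated CHO-M1 cells quantifies cellular IP1. Compounds spanned up to 46 uM final, and activity is expressed as AC50 from concentration-response fits of the ratio and donor data.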
HPGD inh – blocks human HPGD enzyme activity; P15428; Potency, µM, for the others: top-dose activity change, negative = inhibition, actives largely listed as inhibitors; hit rate 4.3% among 150,000; purified HPGD, NADH fluorescence kinetic, PGE2 substrate; note: potency is the fitted concentration of half-maximal effect
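20 nM HPGD preincubated 15 min at room temperature with compound in 50 mM Tris-HCl pH 8, 0.01% Tween 20. Started with 1 mM NAD+ and 30 uM prostaglandin E2; NADH fluorescence (360/450 nm) read 5 times over 30-s intervals, last minus first.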
PNC assembly inh – blocks assembly of the perinucleolar compartment. PC3M PTB-GFP, PNC prevalence imaging, 16 h; stronger effect = lower value. activity change (PNC), negative = inhibition, % at 10 µM. hit rate 3.1% among 140,000. AID 2417;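 active = readout at or below -70, meaning at least 70% loss of cells showing the perinucleolar compartment, a nuclear body marking cancer cells; inconclusive = readout between -30 and a set limit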;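 note: plate controls were DMSO wells for no effect and camptothecin positive control wells for full effect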
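Compounds are pinned in duplicate onto adhered PC3M cells stably expressing GFP-tagged PTB and incubated 16 h at 37 C. Cells are then fixed, nuclei stained with Hoechst, and PNC-positive cells counted.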
Luc counter – counter-screen: inhibitors of Kinase-Glo firefly luciferase | Q27757 | Kinase-Glo luciferase, ATP luminescence, 8 min | Potency, µM (highest dose often 38.3 µM), for inactives: at the top dose activity change, negative = inhibition, hits mostly inhibitors | hit rate 0.28% among 200,000 | AID 1379; active = well fitted inhibition curve with a large enough effect; inconclusive = small, poorly fitted or top-dose-only effect; note: potency is the fitted concentration of half-maximal effect; nearly all actives have a fitted effect of over 60% in size
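Light output from Kinase-Glo luciferase with luciferin and 10 uM ATP in 50 mM imidazole pH 7.2, KCl, MgCl2, Tween 20, BSA; compound pin-delivered, 8-min ambient incubation, then luminescence read.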
* = called active by the depositor; u = inconclusive; x = no result given; [ ] = another dose, or the depositor's remark. Unless noted, calls come from the whole dose curve; as a rule, active = well fitted inhibition curve with a large enough effect (not every such curve was filed as active); inconclusive = small, poorly fitted or top-dose-only effect, or another doubt; inactive = no such curve, though single readings can be large or run the other way. Unless noted, % is set by controls: 0 for no effect and ±100 for the full control effect.

SMILES | LMNA splice mod | ALDH1A1 inh | IMPase cell inh | HPGD inh | PNC assembly inh | Luc counter
O=C(O)CCCC(=O)Nc1ccc(Cl)cc1 | x | 28µM* | x | x | x | 1%
O=C(Cn1nc2c(cc1=O)CCCC2)Nc1ccccc1C(F)(F)F | -2%[46 µM] | x | x | x | x | x
O=C(Nc1cccc(C(=O)N2CCCCC2)c1)c1nsc2ccccc12 | -9%[46 µM] | x | x | x | x | x
O=C(NC(=S)Nn1cnc2c(cnn2-c2ccccc2)c1=O)c1ccccc1 | -14% | 18µM* | 3 | -23% | u | -1%
O=S(=O)(NC(=S)NC1CCCCC1)c1cccs1 | x | 5.6µM* | x | x | x | 3%
O=C(O)[C@H](Cc1c[nH]c2ccccc12)N1C(=O)c2ccccc2C1=O | x | -8%[13.5 µM] | x | -1% | x | -10%[7.66 µM]
C/C(=N\NC(=O)c1ccccn1)c1ccc(C(=O)O)s1 | x | 10µM* | x | x | x | 14µM*
CCOc1cccc(C(=O)NC(=S)Nc2ccc3c(c2)OCCO3)c1 | x | 4µM* | x | x | x | -6%
COc1ccc(Cn2c(CNS(=O)(=O)c3ccc(C)c(C)c3)nc3cccnc32)cc1 | -8%[46 µM] | x | x | x | x | x
CSc1ccc(S(=O)(=O)Nc2ccc(NC(C)=O)cc2)cc1 | -3% | u | -1 | -3% | -8 | 13%
Cc1cccc(NC(=O)c2cc(NC(=O)C3CCCCC3C(=O)O)ccc2N2CCCCC2)c1 (centres undefined) | -5% | 18µM* | 6 | 1% | -7 | -3%
Cc1ccc(-c2cn3nc(N4CCCC(C(=O)NCc5ccccc5F)C4)sc3n2)cc1 (centres undefined) | 28%[46 µM] | x | x | x | x | x
CCOc1ccc(Cl)cc1S(=O)(=O)n1cnc2ccccc21 | 8% | 13% | 0 | -2% | u | 1%
CCCCOC(=O)c1cccc(NC(=O)/C=C/c2ccccc2Cl)c1 | x | x | 3 | x | x | x
COc1cccc(CC2(CO)CCCN(Cc3[nH]c4ccc(C)cc4c3C)C2)c1 (centres undefined) | x | 22µM* | x | x | x | x
Cn1c(C(=O)Nc2ccc(OC(F)(F)F)cc2)cc2c(=O)n3ccccc3nc21 | 6%[46 µM] | x | x | x | x | x
Cc1c(-c2nnc(SCC(=O)Nc3ccc(Cl)cc3)o2)nnn1-c1ccc(F)cc1 | 9%[46 µM] | x | x | x | x | x
CCCCCNC1=CC(=O)CC(c2ccccc2)C1 (centres undefined) | 1% | u | -5 | -20% | -84* | -6%
COc1ccc(C)cc1NC(=O)C(Sc1nnc(-c2cccs2)o1)c1ccccc1 (centres undefined) | u | -6% | x | -25% | -2 | 7%
CCOc1ccccc1NC(=O)C(=O)NCCC1=CCCCC1 | 12%[46 µM] | -10% | x | x | x | 0%
COc1ccc(NC(=O)CN2CCCCC2)c([N+](=O)[O-])c1 | -4% | 7% | 3 | -12% | -90* | 3%
COC(=O)c1c(NC(=O)CCCOc2ccc(C)cc2)sc2c1C(C(=O)OC)CC2 (centres undefined) | x | x | 13 | x | x | x
O=C(C1COc2ccccc2O1)N1CCc2ccccc2C1 (centres undefined) | 2% | u | -11 | 7.1µM* | u | -2%
CC(C)NC(=O)/C(=C/c1cn(-c2ccccc2)nc1-c1cccc([N+](=O)[O-])c1)NC(=O)c1ccccc1 | 12% | 14µM* | x | -5% | u | 2%
O=C(Nc1ccc(Cl)cc1C(F)(F)F)C(Sc1nnc(-c2cccs2)o1)c1ccccc1 (centres undefined) | u | 2.8µM* | 12 | x | 27 | x
SMILES | LMNA splice mod | ALDH1A1 inh | IMPase cell inh | HPGD inh | PNC assembly inh | Luc counter
CO[C@H]1COC(=O)[C@@H](CCSC)NC(=O)C/C=C\[C@@H](C)[C@H](OC)COC(=O)[C@@H](OCc2ccccc2)/C=C\[C@@H]1C | x | -6%[13.5 µM] | x | x | x | x
COc1cccc(/C=C2\N=C3CCCCCN3C2=O)c1 | 13% | u | -7 | -16% | 27 | -6%
Cc1ccc(C2CC(=O)Oc3ccc(O)cc32)cc1 (centres undefined) | x | 32µM* | x | u | x | 1%[39.9 µM]
CC(C)N(CC#CCC(O)(c1ccccc1)C1CCCC1)CCO (centres undefined) | x | 28µM* | x | x | x | -2%
O=C(Nc1ccc(O)cc1)c1cccc(Oc2ccc([N+](=O)[O-])cc2)c1 | x | -9% | x | x | x | 0%
COc1ccc(C(=O)N2CCC3(CC2)CN(c2ncccn2)C3)cc1 | x | u | x | u | x | -2%
Cc1cc(Cl)ccc1NC(=O)c1cc(S(=O)(=O)N2CCOCC2)cn1C | 8%[46 µM] | x | x | x | x | x
CCOC(=O)c1c(C)nc2ccc(C)cn12 | 12% | 1% | 0 | -6% | 4 | 3%
C=C(C)CSc1nc(N)c(C#N)c(-c2ccc(C)cc2)c1C#N | 2% | 10µM* | -4 | 14µM* | 2 | -4%
CC1Cc2ccccc2N1C(=O)CCNS(=O)(=O)c1ccc2c(c1)CCC(=O)N2 (centres undefined) | 1% | 16µM* | -2 | -1% | 9 | 3%
O=C(O)c1ccc2c(c1)C(=O)N(c1cccc(C(=O)/C=C/c3ccccc3)c1)C2=O | u | 0.71µM* | x | x | x | -3%
O=C(NCC1CCCO1)c1ccc2c(=O)n(Cc3ccc(Cl)cc3)c(=S)[nH]c2c1 (centres undefined) | u | -1% | x | x | x | 0%
Cc1cccc(C(=O)NC(=S)NNC(=O)COc2ccc(Cl)cc2)c1 | u | 9.5µM* | x | x | x | 3%
COc1ccc2c(c1)-c1nc(/N=C/c3ccc(O)cc3)sc1CC2 | -5% | 4.5µM* | x | -26% | 35 | 2%
COc1cccc(NC(=O)CSc2ncnc3c2cnn3Cc2ccccc2)c1 | -2% | u | 7 | -29% | -13 | -3%
N#Cc1c(-c2ccc(C(F)(F)F)cc2)cc(-c2ccccc2)[nH]c1=S | 0% | u | x | -10% | -99* | -5%
CC(=O)c1cccc(NC(=S)NC(=O)c2cccc(C)c2)c1 | u | u | x | 22µM* | -1 | -3%
COc1cccc(CNC(=O)c2sc3nc4n(c(=O)c3c2C)CCC4)c1 | 22%[46 µM] | x | x | x | x | x
Fc1ccc(-n2[nH]nnc2=S)cc1N1CCCC1 | 3% | 14µM* | 10 | 18µM* | -19 | 1%
CC/C=C\C/C=C\C/C=C\C/C=C\C/C=C\CCCCCC(=O)O | x | -11% | x | -8% | x | 1%
COc1cccc(CN=CC2=C(O)CC(C)(C)CC2=O)c1OC | -15% | u | 1 | u | u | -1%
O=C(NCc1ccccc1)C1CCC(CNc2c(N3CCCCC3)c(=O)c2=O)CC1 (centres undefined) | -6% | 4% | x | 20µM* | 31 | -2%
CCCCNC(=O)c1onc(CCl)c1C(=O)OC | u | 14µM* | 0 | -15% | u | 1%
Cn1c(-c2ccco2)n[nH]c1=S | x | 8% | x | x | x | 0%
